# Assay results as given in PubChem BioAssay (NCI).
# Compounds without any hit were thinned out: in the full panel of roughly 83,000, 20% have a hit.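 How to read the values: 0–100, growth inhibition (40 = 60% inhibited); 0, no net growth; -100 to 0, cell death (-40 = 40% of starting cells died; -100 = all dead).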 Values without a mark were called inactive. The source made the active and inactive calls. The calls were made as follows: active = growth percent below 10; inactive = the rest.
# How the values were obtained:
# Test in all cases: NCI-60 one-dose screen, 48 h (100 = growth as untreated, 0 = no growth, -100 = all killed)
# Conditions in all cases: 10 µM unless noted
# [1] = tested on: HCT-15 colon
# [2] = tested on: HT29 colon
# [3] = tested on: SNB-75 CNS
# [4] = tested on: SNB-19 CNS
# [5] = tested on: U251 CNS
# [6] = tested on: PC-3 prostate
# [7] = tested on: SK-MEL-5 melanoma
# [8] = tested on: UACC-62 melanoma
# [9] = tested on: LOX IMVI melanoma
# [10] = tested on: SK-MEL-28 melanoma
Compound,growth [1],growth [2],growth [3],growth [4],growth [5],growth [6],growth [7],growth [8],growth [9],growth [10]
Nc1cc(-c2c[nH]c3ccc(Cl)cc23)nc2cc(-c3c[nH]c4ccccc34)nn12,-87.1% (active),-59.7% (active),19.4%,-59.5% (active),-74.4% (active),-12% (active),-87% (active),-82.7% (active),-94.6% (active),-66.9% (active)
CN1C(=O)C(O)(CC(=O)c2cc3ccccc3oc2=O)c2ccccc21 (stereo not given),94.7%,104%,107%,93.3%,97.2%,92.4%,100%,86.8%,87.9%,107%
COc1ccc2oc(=O)c(-c3csc(N/N=C(\C)c4cc(OC)c(OC)c(OC)c4)n3)cc2c1,86.8%,113%,154%,86.6%,92.3%,67.6%,69.6%,93.1%,86.6%,102%
O=C1c2cccc3c(N4CCN(Cc5ccccc5)CC4)ccc(c23)C(=O)N1c1cccc(-c2nn(-c3ccccc3)cc2-c2nc3ccccc3s2)c1,110%,115%,84.3%,103%,106%,88.1%,102%,94.6%,97.9%,106%
C#CCN(C)CCCOc1ccc(N(C)C(=O)c2cc(C(C)C)c(O)cc2O)cc1Cl,4.84% (active),9.18% (active),26.2%,22.1%,11.4%,20%,-94.4% (active),-17.6% (active),-89.2% (active),15.9%
O=C(N/N=C/c1occc1Br)c1[nH]c2ccc(Br)cc2c1-c1ccccc1,-78% (active),-68.7% (active),-78.2% (active),-97.1% (active),-82.6% (active),-51.3% (active),-97.6% (active),-95% (active),-100% (active),-96.5% (active)
COc1ccc2ccccc2c1/C=C1\SC(=Nc2ccc(O)cc2)NC1=O,4.61% (active),0.351% (active),77.7%,24.5%,5.13% (active),21.5%,-53.6% (active),16.4%,-3.89% (active),52.7%
Cc1ccccc1NC(=O)c1cccc(NC(=O)CCl)c1,43.5%,35.6%,53.9%,72.7%,-53.1% (active),55.8%,44.2%,24.4%,-47.5% (active),71.1%
COc1cc(CNC(=O)C[C@H](C)CCC=C(C)C)ccc1OCc1cn(-c2ccc(Br)cc2)nn1,82.4%,94.4%,47.3%,57.7%,63.4%,81.4%,55.7%,65.1%,74%,96.5%
O=C(Nc1ccc(Cl)c(C(F)(F)F)c1)N1CCN(c2cc(-c3cn(-c4ccccc4)nc3-c3cccc(O)c3)ccn2)CC1,-7.34% (active),-35.3% (active),5.08% (active),17%,11.8%,6.31% (active),-97.2% (active),-88.6% (active),-76.9% (active),-24.8% (active)
Cc1cc(=O)oc2cc(OCC(O)CNN3C(=O)c4cccc5c(N6CCN(C)CC6)ccc(c45)C3=O)ccc12 (stereo not given),91%,89.6%,82.4%,96.2%,103%,105%,102%,79.2%,71%,-17.3% (active)
Oc1ccc(F)c(Nc2nc(SCCN3CCOCC3)nc3c2cnn3CC(Cl)c2ccc(Br)cc2)c1 (stereo not given),1.07% (active),8.07% (active),15.2%,46.1%,21.9%,7.79% (active),18.1%,20.8%,-17.8% (active),21%
Clc1ccc(Nc2nnc(-c3c[nH]c4ccccc34)o2)cc1,40.4%,88.6%,59.5%,85.5%,76.4%,60.7%,87.6%,65.4%,58.1%,91.1%
Cc1nc2sccn2c1-c1nnc(SCC(C)C)o1,77.2%,79.9%,73.7%,78.7%,78.2%,83.1%,89.4%,77.2%,91.3%,104%
COc1cccc2nc(Nc3cccc(NC(=O)c4ccc(CN5CCN(C)CC5)c(C(F)(F)F)c4)c3)ccc12,-79.1% (active),-69.3% (active),-97.5% (active),-100% (active),-73.7% (active),-50.9% (active),-100% (active),-99.1% (active),-100% (active),-100% (active)
CCCn1c(NC(=O)c2cccc(C(N)=O)c2)nc2cc(CN3CCCCC3)ccc21,77.9%,87.1%,133%,113%,116%,77%,88%,113%,96.5%,112%
Cc1ccc(C(C)C)cc1Oc1cccc(-c2c(-c3ccc(C(F)(F)F)cc3)ncn2C2CCNCC2)n1,-94.1% (active),-92.1% (active),-94.1% (active),-97.2% (active),-85.3% (active),-92% (active),-98.6% (active),-94.1% (active),-75.8% (active),-80.5% (active)
CC[C@]12C=CCN3CC[C@]4(C(=C(C(=O)OC)C1)Nc1cc(OC)c([C@@H]5[C@H]6O[C@H]6[C@@]6(CC)CC(C(=O)OC)=C7Nc8cc(O)ccc8[C@@]78CCN5[C@@H]68)cc14)[C@@H]32,-77.2% (active),-27.1% (active),27.3%,21.6%,-38.2% (active),13.5%,-96.1% (active),-71.9% (active),-94.5% (active),-21.8% (active)
COc1ccc2[nH]c(=O)c(CSc3ccccc3Nc3nccc(-c4ccc(Cl)cc4)n3)cc2c1,25.8%,17.3%,23.6%,56.8%,37.8%,38.5%,25.4%,52.6%,19.4%,74.1%
CN1C(=O)/C(=C/c2ccco2)S/C1=N/c1nccs1,93.8%,103%,97.4%,99.4%,111%,98.1%,98.9%,86.7%,97.7%,112%
O=C(O)CC1S/C(=N/N=C/c2nc3ccccc3s2)NC1=O (stereo not given),76.5%,114%,96.9%,96.3%,89.8%,103%,96.9%,114%,100%,117%
Clc1ccc(-c2nc3c4c(-c5ccccc5)c(-c5ccccc5)n(Cc5ccccc5)c4ncn3n2)cc1,13.6%,-2% (active),-23.1% (active),8.49% (active),15.1%,-1.48% (active),-94.6% (active),11.7%,11.9%,36.2%
COc1ccc(-c2nc3ccc(-c4nnc(SCc5ccccc5)o4)cc3[nH]2)cc1OC,35.6%,52.9%,-54.2% (active),28.1%,0.298% (active),50.9%,39.7%,0.287% (active),7.48% (active),30.6%
N#C/C(=C/c1ccc([N+](=O)[O-])cc1)c1nnc(NC(=O)c2ccc(-n3c(=O)[nH]c4ccccc4c3=O)cc2)s1,93.3%,110%,110%,87.1%,89.5%,90.9%,99%,99.2%,90.5%,100%
COc1c(B(O)O)cc(F)cc1-c1nc2c(F)cc3[nH]ncc3c2c2c1CCCC2,4.25% (active),21.1%,-78.1% (active),7.54% (active),10.8%,12.8%,7.04% (active),-7% (active),-16.6% (active),25.7%
Cc1ccc(C(=O)Nc2cc(-n3ccnc3C)cc(C(F)(F)F)c2)cc1C#Cc1cnc2cccnn12,5.01% (active),-16.8% (active),-28.1% (active),30.3%,22.1%,8.32% (active),-67.6% (active),-40% (active),-80.2% (active),-32.4% (active)
